In PubChem BioAssay (NCI):
Compounds without any hit were thinned out: in the full panel of roughly 83,000, 20% have a hit.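 Percent growth is the endpoint: 0 to 100 indicates growth inhibition (40 means 60% inhibition), 0 means no net growth, and negative values indicate cell death.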 A number with no mark means an inactive call. Activity calls are given as the source filed them.

Tested on: A549/ATCC NSCLC
Assay: NCI-60 one-dose screen, 48 h (100 = growth as untreated, 0 = no growth, -100 = all killed)
Settings: 10 µM
Protocol: Growth inhibition of the A549/ATCC human Non-Small Cell Lung tumor cell line is measured as a screen for anti-cancer activity. Cells are grown in 96 well plates and exposed to the test compound for 48 hours. Compounds are tested at a single concentration, which is 10^-5 M for most compounds. The reported endpoint is percent growth (GI% or GIPRCNT), where numbers from 0 - 100% represent growth inhibition, and numbers from -100% - 0 represent cell death. For example, a value of 40 represents 60% growth inhibition. A value of 0 means no net growth occurred over the course of the experiment. A value of -40 indicates 40% of cells at the beginning of the experiment died by the end of the experiment. A value of -100 means all cells are dead at the end of the experiment.
NCI-60 Human Tumor Cell Lines Screen was performed using the standard one-dose NCI protocol, which is described in more detail at https://dtp.cancer.gov/discovery_development/nci-60/default.htm.
Compounds with GIPRCNT values below 10 were considered active. Activity score was based on GIPRCNT using the following formula: […]
Score is 0 for GIPRCNT values of 100 or above, 50 for GIPRCNT values of 0, and 100 for GIPRCNT values of -100.

SMILES	growth
O=C1N=NC2=C1c1c3ccccc3c(O)n1CC2	45.1%
COc1ccc(-c2nc(-c3nc4cc(Cl)c(F)cc4[nH]3)c3ccccn23)cc1	49.4%
CN(C)N=Nc1nn(C(=O)Nc2ccc(Cc3ccccc3)cc2)c2ccccc12	31.5%
CS(=O)(=O)Nc1ccc(Nc2c3ccccc3nc3cc(N)ccc23)cc1	11%
CCOC(=O)CCC(NC(=O)c1ccc(N)cc1)C(=O)OCC (stereo not given)	99.4%
OCC1OC(n2cnc3c(N/N=C\c4ccccn4)ncnc32)C(O)C1O (stereo not given)	24.6%
COc1cccc(Cn2c(-c3nonc3N)nc3ccccc32)c1	16.4%
Nc1nc(-c2ccccc2Cl)cc(-c2ccc(Cl)cc2Cl)n1	52.7%
O=C(NC(Cc1ccc(O)cc1)C(=O)N=Nc1c(O)[nH]c2ccccc12)c1ccccc1 (stereo not given)	99.5%
CC/C(=C(/c1ccc(OCCN(C)C)cc1)c1ccc(OC(=O)CCC(=O)c2c(C)[nH]c(/C=C3\N=C(c4ccc[nH]4)C=C3OC)c2C)cc1)c1ccccc1	11%
CCC(=O)N1C/C(=C/c2ccc(Br)cc2)C(=O)/C(=C/c2ccc(Br)cc2)C1	-27.2% (active)
C#Cc1ccc(-n2c(/C=C/c3ccc(C(F)(F)F)cc3)nc3ncccc3c2=O)cc1	23.6%
COc1cc(/C(=C2/O[C@@H]([C@H]3COC(C)(C)O3)[C@H]3OC(C)(C)O[C@@H]23)c2ccc3ccccc3c2)cc(OC)c1OC	-9.4% (active)
NC1(C(=O)O)CSSC1	22.1%
O=S(=O)(Nc1ccccn1)c1ccc(N=Nc2ccc(O)c3ncccc23)cc1	-6.8% (active)
COc1cc(Cl)cc(-c2nn(-c3cccc(NC(=O)Nc4ccc(Cl)c(C(F)(F)F)c4)c3)cc2-c2ccncc2)c1	5.2% (active)
CCCCCCCC(C)NCCO (stereo not given)	93.5%
CCN(CCCCCCN1CC(=O)N(CCCCCCN(CC)Cc2ccccc2OC)CC1=O)Cc1ccccc1OC	85.8%
COc1cc(-c2cc(/C=C/C(=O)c3ccc(Cl)c(Cl)c3)[nH]n2)cc(OC)c1OC	88.3%
Cc1cccc(C)c1NC(=O)c1sc2nc3c(cc2c1N)C(=O)CCC3	35.6%

SMILES	growth
COc1ccc(OC)c(NC(=O)c2sc3nc4c(cc3c2N)C(=O)CCC4)c1	39%
COC(=O)C1(C)Cc2cc(OC(C)=O)c(OC(C)=O)cc2N1 (stereo not given)	31.6%
CC(=O)c1nc2ccccc2n1CCN1CCN(C)CC1	31.2%
ClCCOCCn1cnc2c(Cl)nc(Cl)nc21	60.7%
Cc1ccc(N=Nc2c(N)nc(N)[nH]c2=O)cc1C	104%
O=C1CC[C@@H]2CCCC[C@@H]2C1	107%
CC(C)(C)c1cc(Br)cc(C(C)(C)C)c1O	91.1%
CCCCCCc1cc(N=Nc2ccc(S(=O)(=O)Nc3cc(C)nc(C)n3)cc2)c(O)cc1O	106%
COc1ccc(-c2nc3sc(-c4ccc(OC)cc4)c(-c4ccc(OC)cc4)n3c2/C=C/c2ccc(C(C)C)cc2)cc1	95.2%
Cc1ccc(NC(=O)NC2CCCCC2)cc1	91.5%
N=c1nc(N)ncn1-c1ccccc1	92.4%
O=C(Nc1cccc(-n2cc(-c3ccncc3)c(-c3ccc(O)c(Cl)c3)n2)c1)Nc1cccc(C(F)(F)F)c1	-6.05% (active)
CC1(C)N=C(N)N=C(N)N1c1ccc(CCc2ccccc2)c(Cl)c1	10.4%
CC(C)(C)c1ccc(N2CSC(=S)N(c3ccc(C(C)(C)C)cc3)C2)cc1	38%
Cc1cc(Cl)nc(N(CCCNc2ccnc3cc(Cl)ccc23)Cc2cccs2)n1	18.1%
COc1cc(C(=O)N2CCN(c3ccccc3OC)CC2)c(N)cc1OCCCN1CCN(c2ccccc2OC)CC1	92.7%
CC(=O)c1nc2ccccc2n1CCNC(N)=O	62.3%
CC(=O)/C(=C/c1ccccc1)C(=O)CC(C)C	97%
COc1ccc(-c2nc(-c3nc4cc(Cl)c(Cl)cc4[nH]3)c3ccccn23)cc1	16.8%
COc1cc(C)ccc1C(=O)c1ccc(C)cc1OC	26.9%
